Compound activity from PubChem.
UBC13 inh = blocks human UBC13 polyubiquitin chain formation; P61088; TR-FRET; inhibition, % at 20 µM; actives 0.47% (n = 330,000); in the data active means inhibition above about 45%, passing the limit was not always enough
GRIN3A LBD mod = NR3A (human) ligand-binding domain modulation. NR3A LBD differential scanning fluorimetry, Tm shift; 0% = protein alone, 100% = glycine-bound protein. Tm shift relative to glycine control, % at 25 µM. actives 2.5% (n = 340,000);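 active means melting temperature shift of at least 10% of the positive control shift, at one fixed dose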
UBC9 SUMO inh = blocks human SUMOylation mediated by UBC9; HTRF SUMOylation assay, SAE1/SAE2 + UBC9, in vitro; inhibition, % at 35 µM; actives 0.36% (n = 290,000); AID 2006; in the data active means inhibition above about 50%, passing the limit was not always enough
sPLA2-III inh = Inhibits HGIII-sPLA2 liposome hydrolysis, primary screen; Q9NZ20; QFRET BODIPY PC-A2 liposome hydrolysis, fluorescence; inhibition, % at 12.2 µM; actives 0.56% (n = 370,000); AID 743126;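 active means inhibition above mean plus 3 SD of compounds lying within the high and low control bounds, cut at about 19% in these data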;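 further: 0% = median of test compound wells and 100% = no enzyme DMSO wells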
Target sequence (Q9NZ20 whole entry, looked up): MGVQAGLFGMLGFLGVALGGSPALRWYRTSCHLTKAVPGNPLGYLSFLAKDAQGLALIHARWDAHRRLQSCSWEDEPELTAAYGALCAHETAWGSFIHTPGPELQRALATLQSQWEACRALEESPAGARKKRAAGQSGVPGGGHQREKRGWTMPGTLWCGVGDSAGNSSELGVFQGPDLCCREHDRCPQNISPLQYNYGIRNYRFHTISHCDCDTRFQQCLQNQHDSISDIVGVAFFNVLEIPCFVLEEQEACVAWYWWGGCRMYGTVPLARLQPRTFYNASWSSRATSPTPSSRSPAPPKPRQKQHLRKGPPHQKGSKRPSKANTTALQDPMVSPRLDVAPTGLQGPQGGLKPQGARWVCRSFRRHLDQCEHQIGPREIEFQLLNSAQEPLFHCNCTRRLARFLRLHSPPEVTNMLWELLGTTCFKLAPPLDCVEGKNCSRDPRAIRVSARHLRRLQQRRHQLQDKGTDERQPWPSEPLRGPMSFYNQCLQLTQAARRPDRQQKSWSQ
* = called active by the depositor; · = no result given. The list is not random: actives were taken first. Their share in the collection is about 3.3%.

SMILES	UBC13 inh	GRIN3A LBD mod	UBC9 SUMO inh	sPLA2-III inh
Cc1ccc2nc(NC(=O)CCNS(=O)(=O)c3cccs3)sc2c1	4	-6	1	-23
CN(C)CC(=O)N[C@@H]1C[C@@H]2O[C@@H](CO)CC[C@@H]2O[C@@H]1CCc1ccc(C#Cc2ccccc2)cc1	·	·	·	-35
CC(=O)C1=C(C)Nc2ncnn2C1c1ccc(O)cc1 (configuration not stated)	-11	-1	6	0
Cc1cccc(NC(=O)NCCCN2CCN(c3ccc(F)cc3)CC2)c1	·	·	·	-7
Cc1ccc2cc(C#N)c(SCC(=O)N3CCCc4ccccc43)nc2c1	12	-1	23	3
O=S(=O)(c1ccc(-c2csc(Nc3ccc(Br)cc3)n2)cc1)N1CCCC1	-8	25*	12	-3
N#CCOc1ccc2oc(-c3ccco3)cc(=O)c2c1	18	·	52*	·
CCOc1ccc(C(=O)Nc2ccc(Cl)cn2)cc1Cl	2	25*	8	-1
CCOc1ccc(C(=O)Nc2ccc(NC(=O)c3ccco3)c(Cl)c2)cc1Cl	-8	0	40	-7
O=C(Nc1cccc(Cl)c1)c1cc(S(=O)(=O)NCCc2ccc(Cl)cc2)ccc1F	13	32*	-39	-24
O=C(CSCc1ccc(Cl)cc1)N/N=C/c1ccc(OCC(=O)Nc2ccccc2)cc1	17	10*	1	-2
O=C(Nc1ccc2oc(=O)ccc2c1)c1ccc(-c2cccc([N+](=O)[O-])c2)o1	-23	35*	48	-2
CCN1Cc2nnn(Cc3ccccc3)c2-c2ccccc2S1(=O)=O	·	·	·	1
COc1ccc(/C=N/NC(=O)c2ccc(Cl)cc2)cc1Cn1cc(Cl)cn1	-19	-1	24	0
CC(C)Nc1nc(-c2ccncc2)nc(-c2ccc(Cl)cc2)c1C#N	6	10*	21	0
NS(=O)(=O)c1ccc(CCNC(=O)C2CCN(S(=O)(=O)c3ccc(Br)s3)CC2)cc1	1	13*	6	1
O=[N+]([O-])c1ccc(NN=Cc2cccc(O)c2)nc1	·	12*	·	-20
COCCCN1C(=O)[C@H](CC(=O)N2CCOCC2)[C@]2(C(=O)OC)CCCCC=C12	·	·	·	3
COc1ccc(C)cc1NC(=O)NNS(=O)(=O)c1ccc(NC(C)=O)cc1	2	2	3	-4
COc1cccc(N/C(SCc2ccccc2Cl)=C(/C#N)C(=O)NCc2cccs2)c1	-8	13*	-2	-22
N#C/C(=C\c1ccc(F)cc1)c1nc(-c2ccco2)cs1	-10	24*	49	2
COc1ccc(Cl)cc1NC(=O)C(C)OC(=O)c1ccc(NS(=O)(=O)c2ccc3[nH]c(=O)[nH]c3c2)cc1 (configuration not stated)	10	18*	-34	-45
CC(=NNc1ccc2ccccc2n1)c1ccccc1O	·	24*	·	-1
CCOC(=O)C1Oc2ccccc2C(c2ccc(OC)cc2)=C1C(=O)OC (configuration not stated)	·	13*	·	1
CCCC(=O)N1CCC[C@]2(CC[C@H](CCC(=O)OCC)O2)C1	·	·	·	5
SMILES	UBC13 inh	GRIN3A LBD mod	UBC9 SUMO inh	sPLA2-III inh
COc1ccc(C(=O)N/N=C2/SCC(=O)N2Cc2ccc3c(c2)OCO3)cc1OC	-1	11*	0	4
CS(=O)(=O)c1ccc2nc(NC(=O)Nc3ccc(Cl)c(Cl)c3)sc2c1	0	31*	4	1
N#Cc1c(NC(=O)Cn2c(=O)oc3ccccc32)oc(-c2ccccc2)c1-c1ccccc1	2	11*	-13	-24
COc1ccc(C(=O)N/N=C/c2ccccc2OC(=O)c2ccccc2)cc1	-5	1	-12	-5
CCCCOCCCNC(=O)C[C@H]1C[C@@]2(C(=O)OC)C(=C[C@H](C3CCCC3)O[C@@H]2C)N(CCc2ccc(OC)c(OC)c2)C1=O	·	·	·	-7
O=C(CSc1ccccc1)Nc1ccc(-c2nc3ccccc3[nH]2)cc1	-6	33*	9	-15
Nc1c(C(=O)Nc2ccc(S(=O)(=O)N3CCCC3)cc2)sc2nc3ccc(OC(F)(F)F)cc3cc12	-37	22*	13	·
CN(C)[C@@H]1CCN(c2ccc3c(c2)O[C@H]2CCN(C2)S3(=O)=O)C1	·	·	·	1
COc1ncc(-c2cc(C(C)=O)c3n(c2=O)CCC3)c(OC)n1	·	·	·	-4
O=C(COC(=O)c1ccccc1O)Nc1ccc2ccccc2c1	5	15*	·	-1
COC(=O)[C@H](C(C)C)N1Cc2nnn(CC3CCCCC3)c2-c2ccccc2S1(=O)=O	·	·	·	-1
Nc1[nH]c(C(=O)c2ccc(Br)cc2)c(-c2ccc(Br)cc2)c1C(=O)N1CCCCC1	·	·	·	-6
CCCCNC(=O)NS(=O)(=O)c1ccc(NC(=O)CSc2ncnc3scc(-c4ccc(C)cc4)c23)cc1	·	·	·	-57
COc1ccc(OC)c(NC(=O)CN2C(=O)C(=O)N(Cc3ccccc3)C2=O)c1	3	0	·	13
Cc1ccc(CN2C(=O)N/C(=C\c3ccc(N4CCOCC4)cc3)C2=O)cc1	-4	17*	16	-9
CCCCn1c(N)c(N(CC)C(=O)C2CCCC2)c(=O)[nH]c1=O	10	0	·	14
COc1cc(C=NNC(=O)CN2CCN(Cc3ccc(C)cc3)CC2)cc(OC)c1O	·	·	·	1
CCC(C)[C@H]1CN=C(N)N1CC1CCCCC1 (some centres not stated)	8	0	·	·
O=C(CCC(=O)c1ccc(F)cc1)Nc1cccc(S(=O)(=O)Nc2cccc(Cl)c2)c1	-5	28*	-18	-56
COCC(=O)Nc1ncc(S(=O)(=O)c2ccc([N+](=O)[O-])cc2)s1	6	0	4	-5
CCS(=O)c1ccccc1C(=O)OCC(=O)Nc1ccc2ccccc2c1 (configuration not stated)	7	0	·	-13
NS(=O)(=O)c1ccc(C(=O)Nc2ccc(-c3nc4cccnc4s3)cc2)cc1	9	30*	20	-5
Cc1nc2cc(NC(=O)c3ccc([N+](=O)[O-])s3)ccc2s1	-10	24*	3	-2
COC(=O)NC(NC(=S)Nc1cccc(C)c1)C(Cl)(Cl)Cl (configuration not stated)	5	-16	-4	-10
Cc1ccc(NC(=O)CN(C)C(=O)c2ccc(NS(=O)(=O)c3cccc([N+](=O)[O-])c3)cc2)cc1	-11	-4	·	-28
O=C(NN1C(=O)/C(=C/c2ccc(O)cc2)SC1=S)c1ccccc1O	-52	16*	-15	-48
Cc1cccc(Nc2nc(-c3ccc(O)cc3O)cs2)n1	9	40*	5	-12
CC(=O)Nc1ccc(S(=O)(=O)NC2CC(=O)N(c3ccc4c(c3)OCCO4)C2)cc1 (configuration not stated)	3	17*	·	3
O=c1oc([C@@H](O)c2ccccc2)cc2ccccc12	11	10*	·	-2
O=C(Nc1ccc(OCC(F)(F)C(F)F)c(C(F)(F)F)c1)c1ccc(Cl)cc1	-2	31*	·	-9
